# Reference: PubChem BioAssay (NCATS)
# Values joined by “and” are separate entries in the source; they are usually repeats but may differ in a detail not shown here. Equal values may be shown once. Records with an inconclusive call do not appear. A call without a number means that no potency is given here. Active and inactive are the calls of the source. The call rests on the fitted dose curve. Residues, ends and D or L forms follow the SMILES beside them.
# Test: Cytotoxicity counterscreen for inhibitors of SARS-CoV-2 cell entry (AID 1645845); further: nearly all actives have a fitted effect of over 50% in size
# Settings: cell viability (SARS-CoV-2 entry assay cells); series mostly up to 57.1 µM
# Method in brief: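 Expi293F/hACE2 cells seeded overnight; cpd pin-transferred in DMSO, 1 h preincubation, + media, 48 h 37 C 5% CO2; ATPLite 1step luminescence; normalized to cells and no cells.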
row,SMILES,Potency
1,C[C@]12C=CC(=O)C=C1CC[C@@H]1[C@@H]2[C@@H](O)C[C@@]2(C)[C@H]1CC[C@]2(O)C(=O)CO,inactive
2,CNNCc1ccc(C(=O)NC(C)C)cc1,inactive
3,CN1C(C(=O)Nc2ccccn2)=C(O)c2ccccc2S1(=O)=O,inactive

# Test: Primary qHTS to identify inhibitors of SARS-CoV-2 cell entry (AID 1645846); further: nearly all actives have a fitted effect of over 45% in size; further: potency means the concentration at half of the fitted maximal effect
# Settings: SARS-CoV-2 pseudovirus cell entry assay, luminescence; activity change, negative = inhibition: at 57.1 µM (top of the series) unless noted; series mostly up to 57.1 µM
# Method in brief: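 Inhibition of spike-mediated entry was scored in human ACE2-transfected Expi293F cells. Particles were MLV-pseudotyped with Wuhan-Hu-1 S carrying a 19-aa C-terminal deletion; signal was luciferase after two days, scaled between spike PP and fusion-protein-free PP.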
SMILES,Potency,"activity change, negative = inhibition",outcome
NC(N)=NC(=O)Cc1c(Cl)cccc1Cl,inactive,–,–
CC(O)(P(=O)(O)O)P(=O)(O)O,inactive,–,–
COc1cc(C(=O)NS(=O)(=O)c2ccccc2C)ccc1Cc1cn(C)c2ccc(NC(=O)OC3CCCC3)cc12,inactive,–,–
CCN(Cc1ccncc1)C(=O)C(CO)c1ccccc1 (centres undefined),inactive,–,–
Cc1cccn2c(=O)c(-c3nnn[nH]3)cnc12,inactive,–,–
CC(=O)N1CCN(c2ccc(OC[C@H]3CO[C@](Cn4ccnc4)(c4ccc(Cl)cc4Cl)O3)cc2)CC1,15.8 µM (active),–,–
CCCNC(C)C(=O)Nc1ccccc1C (centres undefined),inactive,–,–
C[C@]12C=CC(=O)C=C1CC[C@@H]1[C@@H]2[C@@H](O)C[C@@]2(C)[C@H]1CC[C@]2(O)C(=O)CO,inactive,-3.66%,–
CCN1C(=O)NC(c2ccccc2)C1=O (centres undefined),–,-1.94%,–
C[N+](C)(CCOc1ccccc1)Cc1cccs1,–,-23%,–
CN1CCN2c3ncccc3Cc3ccccc3C2C1 (centres undefined),–,-27.6% and -19.2%,–
COc1cc2c(Nc3ccc(Br)cc3F)ncnc2cc1OCC1CCN(C)CC1,inactive,–,–
c1ccc2sc(SSc3nc4ccccc4s3)nc2c1,inactive,–,–
CC(C)=CCC/C(C)=C/CO,–,2.42%,–
CC(=O)OCC(=O)[C@@]1(O)CC[C@H]2[C@@H]3CCC4=CC(=O)CC[C@]4(C)[C@H]3C(=O)C[C@@]21C,–,-2.62% and -39.8%,–
NC1CCN(c2nc3c(cc2F)c(=O)c(C(=O)O)cn3-c2ccc(F)cc2F)C1 (centres undefined),inactive,–,–
CCOC(=O)[C@H](CCc1ccccc1)N[C@@H](C)C(=O)N1CCC[C@H]1C(=O)O,–,-3.71% and -6.05%,–
CCN(CC)CC#CCOC(=O)C(O)(c1ccccc1)C1CCCCC1 (centres undefined),–,-28.2%,–
CN/C(=C\[N+](=O)[O-])NCCSCc1csc(CN(C)C)n1,inactive,–,–

SMILES,Potency,"activity change, negative = inhibition",outcome
COC(=O)[C@H](Cc1ccccc1)NC(=O)[C@@H](N)CC(=O)O (H-Asp-Phe-OMe),–,-5.59%,–
O=S(=O)(O)c1ccc2nc(-c3ccccc3)[nH]c2c1,inactive,–,–
CNNCc1ccc(C(=O)NC(C)C)cc1,inactive,3.71%,–
NS(=O)(=O)c1cc(C(=O)O)cc(N2CCCC2)c1Oc1ccccc1,inactive,–,–
CN1C(C(=O)Nc2ccccn2)=C(O)c2ccccc2S1(=O)=O,inactive,-89.8%,–
NC(N)=NCCN1CCCCCCC1,–,–,inactive [at 0.702 µM]
CN[C@@H]1[C@H](O)[C@H](NC)[C@H]2O[C@@]3(O)C(=O)C[C@@H](C)O[C@H]3O[C@@H]2[C@H]1O,inactive,–,–
COc1ccc(C2C(=O)c3ccccc3C2=O)cc1,inactive,–,–
COC(=O)c1cc(Cl)ccc1NS(=O)(=O)C(F)(F)F,inactive,–,–
C[C@]12CC[C@@H]3c4ccc(OC(=O)N(CCCl)CCCl)cc4CC[C@H]3[C@@H]1CC[C@@H]2OP(=O)(O)O,inactive,–,–
Cc1ccccc1C(=O)N1CC/C(=N\OS(=O)(=O)O)c2ccc(Cl)cc21,inactive,–,–
Cc1cc(NS(=O)(=O)c2ccc(N)cc2)no1,inactive,–,–
O=C(Oc1ccccc1C(=O)O)c1ccccc1O,–,-27.2%,–
O=C(O)Cc1cccc(-c2cc(CCCCCCc3ccc(O[C@H]4O[C@H](CO)[C@@H](O)[C@H](O)[C@@H]4O)c(-c4cccc(CC(=O)O)c4)c3)ccc2O[C@H]2O[C@H](CO)[C@@H](O)[C@H](O)[C@@H]2O)c1,–,-14.7% [at 0.702 µM],–
COc1ccccc1OCC(O)CO (centres undefined),–,-15.9%,–
CC(=O)OCC(=O)[C@@]1(O)CC[C@H]2[C@@H]3CCC4=CC(=O)C=C[C@]4(C)[C@@]3(F)[C@@H](O)C[C@@]21C,–,2.18%,–
COc1ccc(C(=O)NCc2ccc(OCCN(C)C)cc2)cc1OC,–,-12.5%,–
CN(C)C(=O)Oc1ccc[n+](C)c1,inactive,–,–
CN1CCC[C@@H]1c1cccnc1,inactive,–,–
